For 40 sequences, binding signal results are on record in PMC5700166.

The target of one assay is T1, GST-Co-NF-kB (Capsaspora owczarzaki, UniProt F1ARL5 200-546).
T1 sequence: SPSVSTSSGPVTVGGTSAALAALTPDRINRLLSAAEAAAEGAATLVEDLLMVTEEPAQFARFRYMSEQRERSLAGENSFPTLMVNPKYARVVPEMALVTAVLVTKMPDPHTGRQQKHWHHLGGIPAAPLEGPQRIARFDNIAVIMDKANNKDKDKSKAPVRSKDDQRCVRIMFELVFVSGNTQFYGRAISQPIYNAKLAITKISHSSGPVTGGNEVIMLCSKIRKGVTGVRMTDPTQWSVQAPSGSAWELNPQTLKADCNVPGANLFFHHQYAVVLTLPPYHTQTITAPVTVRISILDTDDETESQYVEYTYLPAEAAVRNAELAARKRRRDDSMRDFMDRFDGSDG
Kind of assay: protein-binding microarray (PBM); PBM: ~300 nM protein, 6 mM HEPES pH 7.8, 80 mM KCl, 0.5 mM EDTA, 0.5 mM EGTA, 6% glycerol, 35 ng/ul poly-dIdC, 1% milk, 1 h, room temperature; Ap Aiptasia and Nv Nematostella (sea anemones) / Co Capsaspora / Aq Amphimedon (sponge) / Dm Drosophila / Hu human; RHD is the Rel homology domain; high values mean tight binding. To be noted: dsDNA, one strand shown.
Sequence “CCGATTAACATCAGGGGGGTAACTGATGTTAATCGGGTCTTGATTCGCTTGACGCTGCTG” registered a binding signal of 6.37 z-score.

Turning to “CCGATTAACATCAGGGGGGACTATGATGTTAATCGGGTCTTGATTCGCTTGACGCTGCTG”, the binding signal came out at 5.47 z-score.

As to “CCGATTAACATCAGGGAAAATAATGATGTTAATCGGGTCTTGATTCGCTTGACGCTGCTG”, the binding signal is 5.52 z-score.

Another assay concerns the target T2, GST-Dm-Relish (Drosophila melanogaster, UniProt Q94527 99-473).
T2 sequence: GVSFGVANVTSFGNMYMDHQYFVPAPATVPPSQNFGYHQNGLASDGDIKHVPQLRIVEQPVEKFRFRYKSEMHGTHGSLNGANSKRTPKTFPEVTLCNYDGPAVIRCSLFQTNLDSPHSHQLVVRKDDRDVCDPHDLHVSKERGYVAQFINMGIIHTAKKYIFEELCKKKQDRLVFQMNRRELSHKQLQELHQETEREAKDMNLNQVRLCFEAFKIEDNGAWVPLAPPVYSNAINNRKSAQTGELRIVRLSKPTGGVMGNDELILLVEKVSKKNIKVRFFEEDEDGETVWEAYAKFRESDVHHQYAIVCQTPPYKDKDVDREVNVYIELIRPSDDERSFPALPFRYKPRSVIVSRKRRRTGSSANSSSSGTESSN
Described as above. To be noted: dsDNA, one strand shown.
With “CCGATTAACATCAAAATTTTCCCTGATGTTAATCGGGTCTTGATTCGCTTGACGCTGCTG”, the binding signal was 5.19 z-score.

As for “CCGATTAACATCAAGTTTTCCCCTGATGTTAATCGGGTCTTGATTCGCTTGACGCTGCTG”, the binding signal was 6.09 z-score.

Take “CCGATTAACATCAAGGGAAATTCTGATGTTAATCGGGTCTTGATTCGCTTGACGCTGCTG”: the binding signal turned out to be 3.68 z-score.

Sequence “CCGATTAACATCAAATTCCCACATGATGTTAATCGGGTCTTGATTCGCTTGACGCTGCTG” returned a binding signal of 4.42 z-score.

As to “CCGATTAACATCAATGGGATTTCTGATGTTAATCGGGTCTTGATTCGCTTGACGCTGCTG”, the binding signal was 5.37 z-score.

“CCGATTAACATCAAGGGGGTATCTGATGTTAATCGGGTCTTGATTCGCTTGACGCTGCTG”: the binding signal came out at 3.38 z-score.

“CCGATTAACATCAAAATTCCCTATGATGTTAATCGGGTCTTGATTCGCTTGACGCTGCTG”: the binding signal stood at 5.2 z-score.

Turning to “CCGATTAACATCAGAAGTGGGAATGATGTTAATCGGGTCTTGATTCGCTTGACGCTGCTG”, the binding signal came to 1.15 z-score.

“CCGATTAACATCAGGGGGAACCATGATGTTAATCGGGTCTTGATTCGCTTGACGCTGCTG” returned a binding signal of 5.08 z-score.

Sequence “CCGATTAACATCAAGGTTTCCCCTGATGTTAATCGGGTCTTGATTCGCTTGACGCTGCTG” returned a binding signal of 7.08 z-score.

On to “CCGATTAACATCAGGGAATAACCTGATGTTAATCGGGTCTTGATTCGCTTGACGCTGCTG”, for which the binding signal worked out at 8.23 z-score.

The sequence “CCGATTAACATCAGTATTTCCCATGATGTTAATCGGGTCTTGATTCGCTTGACGCTGCTG” yielded a binding signal of 5.01 z-score.

For the sequence “CCGATTAACATCAGGGGATTCGATGATGTTAATCGGGTCTTGATTCGCTTGACGCTGCTG”, the binding signal came to 3.8 z-score.

For the sequence “CCGATTAACATCATGGGGAAAAATGATGTTAATCGGGTCTTGATTCGCTTGACGCTGCTG”, the binding signal was found to be 2.39 z-score.

The sequence “CCGATTAACATCAACATTCCCCCTGATGTTAATCGGGTCTTGATTCGCTTGACGCTGCTG” gave a binding signal of 4.3 z-score.

Regarding “CCGATTAACATCAACAATTTCCCTGATGTTAATCGGGTCTTGATTCGCTTGACGCTGCTG”, the binding signal was 2.52 z-score.

As for “CCGATTAACATCAAAAAACCCCTTGATGTTAATCGGGTCTTGATTCGCTTGACGCTGCTG”, the binding signal amounted to 8.96 z-score.

Sequence “CCGATTAACATCACGGGGATTTCTGATGTTAATCGGGTCTTGATTCGCTTGACGCTGCTG” returned a binding signal of 9.88 z-score.

“CCGATTAACATCACTTTTTCCCCTGATGTTAATCGGGTCTTGATTCGCTTGACGCTGCTG” yielded a binding signal of 3.45 z-score.

As to “CCGATTAACATCAGCGGGAATCCTGATGTTAATCGGGTCTTGATTCGCTTGACGCTGCTG”, the binding signal stood at 6.33 z-score.

On to “CCGATTAACATCAGATTTTCCCATGATGTTAATCGGGTCTTGATTCGCTTGACGCTGCTG”, for which the binding signal amounted to 1.26 z-score.

Turning to “CCGATTAACATCACCCTGGGAAATGATGTTAATCGGGTCTTGATTCGCTTGACGCTGCTG”, the binding signal turned out to be 1.08 z-score.

Turning to “CCGATTAACATCAGGGGGACTAATGATGTTAATCGGGTCTTGATTCGCTTGACGCTGCTG”, the binding signal amounted to 2.76 z-score.

Sequence “CCGATTAACATCAAGGGGATCCCTGATGTTAATCGGGTCTTGATTCGCTTGACGCTGCTG” came in with a binding signal of 10.3 z-score.

“CCGATTAACATCACGGGATTCCCTGATGTTAATCGGGTCTTGATTCGCTTGACGCTGCTG”: the binding signal is 10.2 z-score.

Sequence “CCGATTAACATCAGGGGGTTCTATGATGTTAATCGGGTCTTGATTCGCTTGACGCTGCTG” showed a binding signal of 6.97 z-score.

Consider “CCGATTAACATCAAAAATCCCCTTGATGTTAATCGGGTCTTGATTCGCTTGACGCTGCTG”, for which the binding signal worked out at 10.1 z-score.

As to “CCGATTAACATCAAAAATACCCTTGATGTTAATCGGGTCTTGATTCGCTTGACGCTGCTG”, the binding signal worked out at 7.04 z-score.

“CCGATTAACATCAAAGCTTCCCCTGATGTTAATCGGGTCTTGATTCGCTTGACGCTGCTG” gave a binding signal of 3.8 z-score.

For the sequence “CCGATTAACATCAACTTCCCCCCTGATGTTAATCGGGTCTTGATTCGCTTGACGCTGCTG”, the binding signal was 7.29 z-score.

“CCGATTAACATCAGAAAATACCCTGATGTTAATCGGGTCTTGATTCGCTTGACGCTGCTG” yielded a binding signal of 6.76 z-score.

“CCGATTAACATCAAAAAGACCCCTGATGTTAATCGGGTCTTGATTCGCTTGACGCTGCTG” registered a binding signal of 6.3 z-score.

“CCGATTAACATCAGGGAATCCCATGATGTTAATCGGGTCTTGATTCGCTTGACGCTGCTG”: the binding signal was found to be 10.4 z-score.

For “CCGATTAACATCAAGGGGTTTTCTGATGTTAATCGGGTCTTGATTCGCTTGACGCTGCTG”, the binding signal worked out at 7.2 z-score.

Sequence “CCGATTAACATCAAAGTCCCGGGTGATGTTAATCGGGTCTTGATTCGCTTGACGCTGCTG” had a binding signal of 4.38 z-score.

“CCGATTAACATCAGGGACTTTTATGATGTTAATCGGGTCTTGATTCGCTTGACGCTGCTG” displayed a binding signal of 8.37 z-score.

“CCGATTAACATCAGGCAACCCCCTGATGTTAATCGGGTCTTGATTCGCTTGACGCTGCTG” had a binding signal of 6.58 z-score.

The sequence “CCGATTAACATCAGGGGGGTAACTGATGTTAATCGGGTCTTGATTCGCTTGACGCTGCTG” registered a binding signal of 4.31 z-score.

With “CCGATTAACATCAGGGGGGACTATGATGTTAATCGGGTCTTGATTCGCTTGACGCTGCTG”, the binding signal was found to be 4.09 z-score.

Sequence “CCGATTAACATCAGGGAAAATAATGATGTTAATCGGGTCTTGATTCGCTTGACGCTGCTG” came in with a binding signal of 2.1 z-score.
